DT40 TDP1 no CPT – qHTS for Inhibitors of human tyrosyl-DNA phosphodiesterase 1 (TDP1): qHTS in cells in absence of CPT. DT40 Tdp1-/- hTDP1 cells, no CPT, ATP luminescence, 48 h. Potency, µM (series often up to 46.2 µM), without a hit: at the top dose activity change, negative = growth inhibition, actives largely listed as inhibitors. AID 686978, 2013. hit rate 15% among 420,000; further: potency means the concentration at half of the fitted maximal effect; nearly all actives have a fitted effect of over 55% in size
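DT40 Tdp1-/-;hTDP1 cells, no CPT (DMSO vehicle only), 400 cells/well; compounds pin-transferred; ≥48 hr, 37 °C; CellTiter-Glo 30 min RT dark, luminescence read.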
TDP1 block – inhibitors of human tyrosyl-DNA phosphodiesterase TDP1. Potency, µM (doses to about 130 µM), inactives show top-dose activity change, negative = inhibition, hits mostly inhibitors. hit rate 0.28% among 350,000. Q9NUW8. recombinant TDP1, AlphaScreen DNA substrate cleavage; further: potency means the concentration at half of the fitted maximal effect; nearly all actives have a fitted effect of over 40% in size
Target sequence (Q9NUW8 whole entry, looked up): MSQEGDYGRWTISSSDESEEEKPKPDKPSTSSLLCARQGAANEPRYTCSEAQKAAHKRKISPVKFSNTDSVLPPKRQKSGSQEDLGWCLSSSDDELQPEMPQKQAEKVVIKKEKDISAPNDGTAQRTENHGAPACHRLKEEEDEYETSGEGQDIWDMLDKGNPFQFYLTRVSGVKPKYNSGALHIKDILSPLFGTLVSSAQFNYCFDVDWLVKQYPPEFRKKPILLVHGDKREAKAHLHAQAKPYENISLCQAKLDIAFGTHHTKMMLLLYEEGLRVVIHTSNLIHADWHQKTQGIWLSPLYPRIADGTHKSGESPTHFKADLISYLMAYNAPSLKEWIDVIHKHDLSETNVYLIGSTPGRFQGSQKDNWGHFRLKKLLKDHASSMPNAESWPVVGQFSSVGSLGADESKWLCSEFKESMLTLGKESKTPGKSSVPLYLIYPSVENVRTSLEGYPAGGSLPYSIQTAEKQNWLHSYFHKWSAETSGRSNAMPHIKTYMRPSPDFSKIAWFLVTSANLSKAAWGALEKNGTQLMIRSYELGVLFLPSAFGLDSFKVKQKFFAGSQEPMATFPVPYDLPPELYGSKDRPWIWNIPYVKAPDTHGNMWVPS
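Recombinant E. coli-expressed Tdp1 (1 nM) preincubated with compound 15 min at RT, then 5'-biotin/3'-phosphotyrosine-FITC DNA substrate (15 nM) added for 5 min. AlphaScreen beads (10 ug/ml) added, 10 min RT; tyrosine-FITC cleavage read as signal loss.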
TDP1 cell CPT – growth inhibition of DT40 Tdp1-/-;hTDP1 cells with camptothecin (screen for TDP1 inhibitors); chicken DT40 Tdp1-/-;hTDP1 cells + 20 nM CPT, ATP luminescence, 48 h; Potency, µM (doses to about 46.2 µM), inactives show at the highest dose activity change, negative = growth inhibition, actives largely listed as inhibitors; hit rate 12% among 420,000; further: potency means the concentration at half of the fitted maximal effect; nearly all actives have a fitted effect of over 55% in size
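Chicken DT40 Tdp1-/- cells complemented with human TDP1, 400 cells/well, exposed to compounds plus 20 nM camptothecin for at least 48 h at 37 C; viability read as ATP content by CellTiter-Glo luminescence.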
Giardia kill – kills Giardia lamblia; Giardia lamblia trophozoite viability; AID 540267; hit rate 0.15% among 340,000; activity change, % at 7.66 µM, hits read low; in the data active means activity change below about -80%; inconclusive means between about -30% and that limit;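 further: parasites exposed to compound for two days anaerobically before the ATP read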
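Anaerobic 48 hrs incubation at 37 deg C of 100 trophozoites/well with test compounds; ATPLite 1-Step luminescence, 15-30 min RT, reports cellular ATP as viability.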
ELG1 DNA repair – inhibitors of ELG1-dependent DNA repair in HEK293T cells | HEK293T ELG1-luciferase reporter, luminescence, 16 h; DNA damage induced by 5-fluorouridine | AID 504467 | hit rate 2.3% among 330,000 | Potency, µM (series often up to 46.1 µM), inactives show at the top dose activity change, negative = inhibition, most hits filed as inhibitors; further: potency means the concentration at half of the fitted maximal effect; nearly all actives have a fitted effect of over 55% in size
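Cells (2,000 per well) received 5-fluorouridine plus test compound or DMSO and were incubated 16 hr at 37 °C, 5% CO2. Luciferase activity was read by luminescence 30 min after ONE-Glo addition; signal suppression marked inhibition of damage-induced ELG1 function.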
IL-1B inflam inh – inflammasome signaling inhibition, IL-1 beta readout; hit rate 4.7% among 360,000; THP-1 LPS/ATP IL-1B secretion, AlphaLISA, 16 h; active compounds read low; activity change, % at 57.5 µM; in the data active means activity change below about -50%; inconclusive means mostly about -30% to -49%
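Secreted IL-1B measured by AlphaLISA bead assay after 16 h compound exposure of THP-1 cells; compounds (final up to 57.5 uM) added 1 h before LPS (250 ng/mL) and ATP (1.25 mM) stimulation; lower signal means less secretion.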
Active calls of the source: *; ? = inconclusive; · = not tested or not shown; ! = not confirmed by another sample; [ ] = remark or other dose. In the library only some 19% were active in any assay of this set; here they are far more common. Unless noted, the call rests on the fitted dose curve; in most records, active means well fitted curve in the direction sought with a large enough effect; inconclusive means small, poorly fitted or top-dose-only effect, or another doubt; inactive means no such curve, though single readings can be large; an effect the other way counts as inactive or inconclusive. On the % scale 0 is the no-effect control and ±100 the full control effect.

SMILES	DT40 TDP1 no CPT	TDP1 block	TDP1 cell CPT	Giardia kill	ELG1 DNA repair	IL-1B inflam inh
Cn1nnnc1NCc1cccc(Cl)c1	0%	-2%	-15%	-17	5%	-3
CN1C(=O)C(Cl)(Cl)C(=O)c2ccccc21	16µM*	-3%	15µM*	-19	?	-91*
N=C1S/C(=C\c2ccccc2F)C(=O)N1c1ccc(F)cc1	?	-2%	?	12	29%	-3
COC(=O)c1cc(C(=O)NCc2ccc3c(c2)OCO3)cc([N+](=O)[O-])c1	-26%	·	21%	6	8%	-55*
Cc1ccc(S(=O)(=O)N2[C@@H](c3ccc(C(C)(C)C)cc3)C(C(=O)O)=CC[C@H]2c2ccc(Cl)cc2)cc1	?	-17%	23µM*	-14	-20%	-11
O=C1N[C@@H](Cc2ccccc2)COC(=O)[C@@H](Cc2ccc(F)cc2)CC/C=C/C[C@H]1CC(=O)N(CCO)Cc1ccccc1	6.5µM*	2%	?	3	?	-21
CCCn1nc(NC(=O)c2cccs2)c2cc3cc(OC)ccc3nc21	12µM*	·	13µM*	-11	?	-18
COC(=O)C1=C(C)NC(C)=C(C(=O)OCC(C)C)C1c1ccccc1[N+](=O)[O-] (stereo not given)	5.2µM*	15%	6.5µM*	18	·	-65*
Cc1ccc(CC2(c3ccccc3)NC(=O)NC2=O)cc1 (stereo not given)	?	·	-10%	11	·	16
CCn1ccnc1CN(C)Cc1cn[nH]c1-c1ccc(OC)c(F)c1	?	·	-2%	-11	?	-9
CN(Cc1cnc2nc(N)nc(N)c2n1)c1ccc(C(=O)NC(CCC(=O)O)C(=O)O)c2ccccc12 (stereo not given)	0.052µM*	·	0.092µM*	-2	·	24
CN(c1ccccc1)S(=O)(=O)c1cccc(NC(=O)CSc2n[nH]c(N)n2)c1	9.2µM*	·	9.2µM*	-8	21µM*	26
Cc1ccc(S(=O)(=O)Nc2ccc(-n3c(C)nc4ccccc4c3=O)cc2)cc1	-14%	5%	-23%	16	10%	?
COc1ccccc1/C=N/n1c(C)nnc1-n1nc(C)cc1C	-3%	4%	-28%	-20	11%	26
NC(=O)c1ccc([N+](=O)[O-])cc1	·	14%	·	·	·	·
O=C(c1ccc(-c2ccccc2)cc1)c1ccc([N+](=O)[O-])cc1	·	10%	·	·	14%	·
Cc1cc([N+](=O)[O-])cc2ncccc12	-5%	1%	-6%	16	5%	-7
CCC(C)NC(=O)Cn1c(=O)n(CCCC(=O)NCc2ccc(C)cc2)c(=O)c2ccccc21 (stereo not given)	-16%	-2%[12.3 µM]	-5%	·	·	·
CCCCNc1ccc(C(=O)OCCN(C)C)cc1	?	10%	13µM*!	8	28%	31
Cc1cc(C)c2c3c(sc2n1)C(c1cccc(F)c1)C(C#N)=C(N)O3 (stereo not given)	16µM*	8%	?	11	16%	-79*
O=C(/C=C/c1cccnc1)c1ccc(NC(=O)c2cccc(Br)c2)cc1	3.2µM*	0%	7.1µM*	7	?	-25
CC(C)(C)NC(=O)NC(=O)C[n+]1ccc(Cc2ccc([N+](=O)[O-])cc2)cc1	2.1µM*	·	4.1µM*	16	-29%	?
CCCOCn1cc(F)c(=O)[nH]c1=O	-14%	0%	8%	-8	6%	12
COc1cc(O)c(C=Nc2ccccc2NS(=O)(=O)c2ccc(C)cc2)c(OC)c1	-23%	·	?	-16	·	30
CCN(CC)S(=O)(=O)c1ccc(NC(=O)c2ccccn2)cc1	-25%	6%	-27%	-2	?	-5
SMILES	DT40 TDP1 no CPT	TDP1 block	TDP1 cell CPT	Giardia kill	ELG1 DNA repair	IL-1B inflam inh
CCn1c(=O)c(C(=O)Nc2ncccc2O)c(O)c2ccccc21	-2%	·	13%	21	?	10
CN1CCN(C(=O)C2Cc3c(-c4cccc(F)c4)ccnc3O2)CC1 (stereo not given)	-9%	·	-18%	·	·	10
O=C(/C=C/c1ccccc1)NCCc1c[nH]c2ccccc12	-2%	·	-4%	-3	·	47
COCCOC(=O)c1c(N)n(CCCN2CCOCC2)c2nc3ccccc3nc12	1%	1%	13%	2	-11%	8
Cc1csc2nc(CNS(=O)(=O)c3ccc4c(c3)OCCO4)cn12	?	-1%	?	-25	-10%	16
CC1(Oc2ccc(CC#N)cc2)CCN(Cc2ccc(-n3ccnc3)cc2)C1 (stereo not given)	13µM*	·	?	·	·	-1
CCOC(=O)c1c(-c2ccc(C)cc2)csc1NC(=O)CCN1CCOCC1	23µM*	-4%	?	-13	-17%	-13
O=C1C=CC(=O)N1c1cccc(-c2ccccc2)c1	0.73µM*	-1%	0.65µM*	9	10%	-65*
CCN(CC)CCN1CCN(c2cnc(C)cn2)CC1	3%	·	-11%	·	·	-9
COc1cc2c(cc1OC)C(COc1ccc(C(C)C)cc1)NCC2 (stereo not given)	16µM*	3%	?	9	-23%	-20
CCN(c1ccccc1)S(=O)(=O)c1ccc(Oc2ccccc2C(C)=O)nc1	?	0%	-22%	10	?	28
CCCCn1c(SCc2cccnc2)nc2c1c(=O)n(C)c(=O)n2C	16µM*	2%	13µM*	8	1%	12
O=C1N/C(=C/c2ccc(Br)cc2)C(O)=C1C=NCc1ccccc1	2.3µM*	3%	2.9µM*	-8	?	11
Cc1c(C(=O)OCCOc2ccccc2)[nH]c2c1C(=O)CC(c1ccccc1Cl)C2 (stereo not given)	1.5µM*	-4%[12.3 µM]	1.5µM*	·	·	·
COc1ccc(Nc2nc(NCCN3CCOCC3)nc(Nc3ccc(OC)cc3)n2)cc1	14µM*	·	11µM*	11	?	-91*
COc1cc(OC)cc(-c2nc3n(n2)C(c2ccccc2)C(C(N)=O)=C(C)N3)c1 (stereo not given)	-27%	·	-20%	·	·	·
CCc1cccc2c(C=C(C#N)C#N)cn(CC(=O)N3CCCCCC3)c12	-13%	4%	-20%	2	-5%	0
COc1ccc(NC(=O)CN(C)C(=O)c2cc(-c3ccc(OC)cc3)nc3ccccc23)cc1	?	·	?	-3	?	?
CN1C=C/C(=C\c2cc[n+](C)c3ccccc23)c2ccccc21	0.0082µM*	7%	0.21µM*	-2	?	-71*
CCN(CC)CCSc1nc2ccccc2c(=S)n1-c1ccccc1	23µM*	4%	?	23	20%	-56*
